Sfp inh: inhibitors of Bacillus subtilis Sfp phosphopantetheinyl transferase | Q9F4F7 | Biochemical Sfp PPTase activity, qHTS | Potency, µM, without a hit: largest response in the series, negative = inhibition, usual class: inhibitors | hit rate 3.5% among 310,000 | AID 1490;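 note: the enzyme is Sfp with the accession as filed and its product quenches rhodamine fluorescence; 0% = enzyme reaction without inhibitor and -100% = no enzyme wells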
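Step 1, compound plus 15 nM Sfp-PPTase, 15 min, room temperature. Step 2, add rhodamine-CoA (5 uM) and BHQ-2-YbbR (12.5 uM). Step 3, read 525/598 nm fluorescence at 0 and 30 min.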
JMJD2A Tudor inh: blocks the human JMJD2A Tudor domain; hit rate 4.4% among 390,000; Potency, µM (top dose mostly 114 µM), for inactives: at the highest dose activity change, negative = inhibition, hits mostly inhibitors; AID 504339; AlphaScreen JMJD2A-Tudor / H3K4me3 peptide binding; note: % is set by controls: 0 for no effect and ±100 for the full control effect; nearly all actives have a fitted effect of over 50% in size
Target sequence (O75164 whole entry, looked up, the tested form may be a part): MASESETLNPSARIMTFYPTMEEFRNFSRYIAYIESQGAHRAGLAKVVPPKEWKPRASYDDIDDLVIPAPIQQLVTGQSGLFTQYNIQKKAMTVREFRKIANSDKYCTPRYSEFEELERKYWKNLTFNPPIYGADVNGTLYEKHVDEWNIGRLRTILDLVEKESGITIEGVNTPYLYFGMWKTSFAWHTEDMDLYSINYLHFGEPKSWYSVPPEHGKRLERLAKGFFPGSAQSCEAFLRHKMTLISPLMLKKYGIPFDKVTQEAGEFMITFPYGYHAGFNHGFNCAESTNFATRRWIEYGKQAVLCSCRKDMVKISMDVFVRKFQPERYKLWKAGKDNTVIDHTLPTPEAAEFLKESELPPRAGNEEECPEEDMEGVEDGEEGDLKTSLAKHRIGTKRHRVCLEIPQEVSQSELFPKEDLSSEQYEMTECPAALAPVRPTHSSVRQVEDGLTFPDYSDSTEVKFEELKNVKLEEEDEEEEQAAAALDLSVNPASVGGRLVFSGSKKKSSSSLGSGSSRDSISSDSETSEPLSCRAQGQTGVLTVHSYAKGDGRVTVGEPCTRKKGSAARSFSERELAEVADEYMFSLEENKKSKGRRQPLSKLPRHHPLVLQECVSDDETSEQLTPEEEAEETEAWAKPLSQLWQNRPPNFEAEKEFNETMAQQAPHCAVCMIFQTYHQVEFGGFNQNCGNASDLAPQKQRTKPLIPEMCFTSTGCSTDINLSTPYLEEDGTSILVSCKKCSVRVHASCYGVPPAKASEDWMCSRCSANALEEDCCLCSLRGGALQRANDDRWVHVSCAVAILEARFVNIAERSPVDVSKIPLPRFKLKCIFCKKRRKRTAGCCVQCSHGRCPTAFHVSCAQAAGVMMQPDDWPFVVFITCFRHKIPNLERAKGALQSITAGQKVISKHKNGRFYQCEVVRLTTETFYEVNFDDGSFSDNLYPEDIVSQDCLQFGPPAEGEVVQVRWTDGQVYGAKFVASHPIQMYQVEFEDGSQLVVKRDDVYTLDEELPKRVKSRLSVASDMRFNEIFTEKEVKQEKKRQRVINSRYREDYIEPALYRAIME
12-LOX inh: blocks human arachidonate 12S-lipoxygenase | P18054 | Potency, µM (top dose mostly 108 µM), for inactives: at the top dose activity change, negative = inhibition, usual class: inhibitors | hit rate 1.1% among 580,000 | purified 12hLO, xylenol orange hydroperoxide absorbance; note: % is set by controls: 0 for no effect and ±100 for the full control effect
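Purified human 12hLO at 150 nM in 25 mM Hepes, 0.01% Triton X-100, pH 7.0, preincubated 15 min at room temperature with compound. Reaction started with 40 uM arachidonic acid, 30 min at room temperature. Hydroperoxide measured by Fe-xylenol orange, 573/405 nm absorbance ratio.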
BAZ2B block: inhibitors of human BAZ2B bromodomain; hit rate 4.4% among 360,000; Potency, µM (series often up to 114 µM), for inactives: at the highest dose activity change, negative = inhibition, hits mostly inhibitors; Q9UIF8; AID 504333; AlphaScreen BAZ2B-H3K14Ac peptide displacement; note: % is set by controls: 0 for no effect and ±100 for the full control effect; nearly all actives have a fitted effect of over 60% in size
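AlphaScreen displacement: compounds (up to 110uM) incubated 30 min at room temperature with a preformed 50 nM BAZ2B/50 nM biotinylated H3K14Ac peptide complex in PBS pH 7.4 with Tween-20. Donor and acceptor beads at 10 ug/mL final added, 20 min light-protected before reading.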
G9a inh: blocks human histone lysine methyltransferase G9a. Q96KQ7. G9a H3K9 monomethylation, AlphaScreen, 2 h. Potency, µM (top dose mostly 102 µM), for the others: at the top dose activity, negative = inhibition, hits mostly inhibitors. hit rate 8.8% among 350,000. AID 504332; note: % is set by controls: 0 for no effect and ±100 for the full control effect; nearly all actives have a fitted effect of over 75% in size
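Readings reflect AlphaScreen signal from monomethyl-H3K9 antibody detection. HMT at 20 nM; substrate b-H3K9 500 nM; cofactor SAM 20 uM; 2 h RT reaction; compounds tested as titrations in qHTS with 15 min preincubation.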
HP1b chromo inh: inhibitors of HP1-beta chromodomain binding to methylated histone tails; AlphaScreen HP1-beta / biotin-H3K9me3 peptide binding; Potency, µM (top dose mostly 114 µM), for the others: at the top dose activity change, negative = inhibition, usual class: inhibitors; hit rate 0.56% among 390,000; note: nearly all actives have a fitted effect of over 70% in size
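Compound inhibition of the preformed complex between 50 nM HP1-beta and 50 nM biotinylated H3K9me3 peptide was read by AlphaScreen. Buffer was PBS pH 7.4 with 0.01% Tween-20. Incubations ran 30 min at room temperature, with 10 ug/mL donor/acceptor beads.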
Active calls of the source: *; ? = inconclusive; . = no result given; [ ] = remark or other dose. This is a sample that favours compounds with a hit; in the whole collection about 8.7% have one here. Calls come from the whole dose curve; as a rule, active = well fitted curve in the direction sought with a large enough effect; inconclusive = small, poorly fitted or top-dose-only effect, or another doubt; inactive = no such curve, though single readings can be large; an effect the other way counts as inactive or inconclusive. Potency is the fitted concentration of half-maximal effect.

SMILES	Sfp inh	JMJD2A Tudor inh	12-LOX inh	BAZ2B block	G9a inh	HP1b chromo inh
CC(C)CC(=O)NCCC1CCN(C(=O)Nc2ccc(F)cc2F)CC1	.	.	23%	.	.	.
S=c1[nH]nc(Cn2cnc3ccccc32)n1-c1ccccc1Cl	89µM*	50µM*	-11%	20%	.	41%
CC1=NC(=O)C(N=Nc2ccccc2)N1c1ccccc1 (stereo unspecified)	-1%	11µM*	84%	8.9µM*	8.9µM*	-32%
CCOC(=O)C1=C(C)N(c2ccc(C)cc2)C(=O)/C1=C\c1cccs1	-16%	13µM*	0%	10µM*	.	?
CCN(CC)CCOC(=O)c1ccc(N/C=C(/C#N)c2nc(-c3cccc(OC)c3)cs2)cc1	?	-11%	137%	?	28µM*	11%
Cc1ccccc1N1C(S)=C(C#N)C(=O)NC1c1cccs1 (stereo unspecified)	6%	-27%	?	?	7.9µM*	26%
COc1ccc(Br)cc1/C=N/n1c(COc2ccccc2)n[nH]c1=S	2%	-9%	3%	1%	45µM*	12%
N#Cc1ccc(S(=O)(=O)N2CCCCCCNC(=O)[C@@H]3CCCC[C@@H]32)cc1	.	.	18%	.	.	.
COc1ccc(OC)c(NC(=O)Cn2c(N3CCc4ccccc4C3)nc(C)cc2=O)c1	.	.	-13%	.	.	.
O=[N+]([O-])c1ccc(-c2nn(-c3ccccc3)cc2/C=N/n2c(-c3ccncc3)n[nH]c2=S)cc1	5%	-30%	-2%	1%	?	24%
Nc1cccc(S(N)(=O)=O)c1	.	.	13%	.	.	.
CN(C)c1cc[n+](/C(C(=S)Nc2ccc(SC(F)F)cc2)=C(/[O-])c2ccccc2)cc1	?	?	-1%	.	?	8%
Cc1ccccc1C(=O)NC(=S)NCCc1ccccc1	5%	12%	28µM*	0%	?	59%
Cc1ccc(S(=O)(=O)NN2C(=O)/C(=C/c3cccn3C)SC2=S)cc1	-17%	.	.	50µM*	45µM*	.
CC1=NC(=O)C(N=Nc2ccccc2C(=O)O)N1c1ccccc1 (stereo unspecified)	-7%	?	-3%	28µM*	-12%[12.7 µM]	-13%
COc1ccc(NC(=O)CSc2ccc(-c3ccco3)nn2)cc1	32µM*	-29%	?	-37%	.	4%
Nc1ccccc1N=Nc1ccccc1N	-2%	2.8µM*	1%	3.2µM*	14µM*	?
Cc1ccc(NC(=O)CCNC(=O)c2ccco2)cc1	-11%	-11%	-6%	-5%	15%	23%
COc1cc(-c2cc(C)c3c(OC)ccc(OC)c3n2)cc2c1OCCNC2	.	.	76%	.	.	.
O=C1C2C3C=CC(CC3)C2C(=O)N1/N=C/c1c(O)ccc2ccccc12 (stereo unspecified)	-11%	-7%	13%	-5%	25µM*	19%
Cc1nc(N2CCN(C(=O)c3ccc(C)c(F)c3)CC2)cc(C(F)(F)F)n1	.	.	4%	.	.	.
CSc1ccc(Cl)c(C(=O)N(C)CC(=O)Nc2ccc(N3CCOCC3)cc2)c1	.	-28%	-11%	-3%	35µM*	25%
CCCCn1c(-c2cc(Cl)ccc2OC)n[nH]c1=S	?	13µM*	?	-5%	2µM*	-15%
CCOC(=O)C1=C(C)NC(SCC(=O)O)=C(C#N)C1c1ccco1 (stereo unspecified)	4%	?	0%	-31%	?	35%
CN(Cc1ccccc1)C(=O)C1CCN(Cc2cc3ccccc3n2Cc2ccccc2)CC1	.	-14%	45µM*	-21%	-27%[59 µM]	20%
SMILES	Sfp inh	JMJD2A Tudor inh	12-LOX inh	BAZ2B block	G9a inh	HP1b chromo inh
CCN(CC)S(=O)(=O)c1ccc(C)c(NC(=O)CNc2cccc(S(=O)(=O)N3CCCC3)c2)c1	.	-33%	-19%	6%	-8%	5%
CCC(C)(C(=O)NC1CCCCC1)N(Cc1cccs1)C(=O)CNC(=O)c1ccccc1 (stereo unspecified)	.	.	7%	.	.	.
COc1ccc(CC(=O)NNC(=O)c2ccc(NC(C)=O)cc2)cc1	14%	-11%	3%	-15%	45µM*	-17%
CC(C)C(=O)Nc1ccc(F)cc1F	.	.	6%	.	.	.
CCNC(=O)C1CCCN(C(=O)CCc2c(C)c3ccc(OC)cc3oc2=O)C1 (stereo unspecified)	.	.	-2%	.	.	.
Cc1ccc(S(=O)(=O)CNC(=S)c2cccc(C)c2)cc1	3%	-31%	?	-7%	10µM*	?
CC(C)n1cnnc1-c1nn(C)c2c1CN(C(=O)Cc1c[nH]c3ccccc13)CC2	.	.	0%	.	.	.
Cc1ccc(/C=N/NC(=O)c2nnn(-c3nonc3N)c2CSc2ccccc2)cc1	10%	-10%	463%	-3%	.	43%
C=CCNC(=O)C[C@@H]1CCN(C(=O)Nc2cccc(C(F)(F)F)c2)C[C@@H]1CC	.	.	-5%[176 µM]	.	.	.
O=C(O)CCc1ccc(-c2ccc(F)cc2)n1CCC(=O)O	?	-20%	-11%	-21%	11µM*	30%
Cc1ccc(Cl)cc1NC(=O)C(C)NS(=O)(=O)c1ccc2c(c1)CCN2C(=O)N1CCCC1 (stereo unspecified)	.	.	-1%	.	.	.
COc1cc(C=O)ccc1OCc1cn(CC(=O)c2ccc(O)cc2)nn1	.	-30%	-18%	.	.	8%
O=C(N/N=C/c1c(O)ccc2ccccc12)c1ccc(Br)o1	-3%	?	?	56µM*	?	-6%
CCc1nc(N2CCC(C)CC2)c2oc3ccccc3c2n1	?	-1%	11µM*	-2%	40µM*	65%
Clc1ccc(CNCc2ccccc2Cn2cncn2)c(Cl)c1	.	.	45µM*	.	.	.
COc1cc(CCC(=O)Nc2c(C(=O)N3CCN(c4ccccc4)CC3)oc3ccccc23)on1	-4%	?	9%	?	?	17%
CC(=O)c1ccc(NC(=S)NCc2ccco2)cc1	-5%	-17%	3%	?	.	28%
O=S(=O)(c1ccc(F)c(F)c1)N1CCN(C23CC4CC(CC(C4)C2)C3)CC1	.	.	28%	.	.	.
COc1ccccc1CCc1nc(C2CC(=O)N(c3ccc(F)c(Cl)c3)C2)no1 (stereo unspecified)	.	.	-5%	.	.	.
CC/C(=N/Nc1cccc(Cl)c1)c1cnnc(SC)n1	-7%	?	?	2%	6%[59 µM]	27%
Nc1c2c(nc3ccccc13)N(C1CCCCC1)CC2	-56%	7.1µM*	?	?	?	-18%
COc1ccc(/C=N\NC(=O)c2ccc(F)cc2)cc1COc1cc(F)ccc1[N+](=O)[O-]	-5%	-21%	314%	-20%	.	0%
CCC1CCc2c(sc(N)c2C(N)=O)C1 (stereo unspecified)	.	?	?	.	.	-17%
